Reference: PubChem BioAssay (Tox21)
Results filed as inconclusive are left out. Where a call stands in place of a potency, no number is given. Active and inactive are the calls of the source. Unless noted, calls come from the whole dose curve; as a rule, active = well fitted curve in the direction sought with a large enough effect in the repeat runs; inconclusive = weak or mixed curves; inactive = no such curve, though single readings can be large; an effect the other way counts as inactive or inconclusive.

Columns and labels:
[1] = qHTS assay to identify aromatase inhibitors - cell viability counter screen (AID 743084);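 note: cells stimulated with testosterone during compound exposure; nearly all actives have a fitted effect of over 55% in size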; note: potency is the fitted concentration of half-maximal effect
[2] = biological target: Aryl hydrocarbon receptor (Homo sapiens) (UniProt P35869); assay: qHTS assay to identify small molecule that activate the aryl hydrocarbon receptor (AhR) signaling pathway (AID 743085); note: nearly all actives have a fitted effect of over 15% in size; note: potency is the fitted concentration of half-maximal effect;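 for activation: HG2L7.5c1 human HepG2 liver cells with stably integrated DRE-driven firefly reporter; series mostly up to about 70 µM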
Procedure, shortened: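 Stably transfected human liver carcinoma cells (HG2L7.5c1; 20 DRE-firefly luciferase) were incubated 5 h, dosed, and kept 24 h at 37C. Agonism was scored from increased luciferase luminescence.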

[3] = qHTS assay to identify small molecule that activate the aryl hydrocarbon receptor (AhR) signaling pathway - cell viability counter screen (AID 743086); note: nearly all actives have a fitted effect of over 45% in size; note: potency is the fitted concentration of half-maximal effect
Procedure, shortened: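 HepG2-AhR-luc (HG2L7.5c1) cells, 4000/well, were preincubated 5 h at 37C, exposed to compound in qHTS format for 24 hr at 37C, then given CellTiter-Fluor for 30 min; viability was read as fluorescence in the reporter wells.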

[4] = biological target: Peroxisome proliferator-activated receptor gamma (Homo sapiens) (UniProt P37231); assay: qHTS assay to identify small molecule agonists of the peroxisome proliferator-activated receptor gamma (PPARg) signaling pathway (AID 743094; active = well fitted activation curve with a large enough effect in the signal ratio in the repeat runs, not every such curve was filed as active; the % refers to the signal ratio)
Procedure, shortened: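 Cells from the PPARg UAS-bla HEK293H line are plated and incubated 5 h at 37C. Compounds in DMSO are pinned in and left 17 h at 37C. LiveBLAzer B/G substrate is then added for 1 h at room temperature before fluorescence is measured.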

[5] = qHTS assay to identify small molecule antagonists of the peroxisome proliferator-activated receptor gamma (PPARg) signaling pathway - cell viability counter screen (AID 743194); note: nearly all actives have a fitted effect of over 55% in size
Procedure, shortened: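 PPARg-UAS-bla HEK293H cells were plated, rested 5 h at 37 C, then treated with compounds plus rosiglitazone (50 nM final) for 17 h at 37 C; viability was then read by CellTiter-Glo luminescence after 30 min at room temperature.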

[6] = qHTS assay for small molecule agonists of the antioxidant response element (ARE) signaling pathway (AID 743202; active = well fitted activation curve with a large enough effect in the signal ratio in the repeat runs, not every such curve was filed as active; the % refers to the signal ratio; note: potency is the fitted concentration of half-maximal effect)
Procedure, shortened: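 Steps: seed ARE-bla HepG2 cells (2,000/well); incubate 5 h at 37 C; add compounds by pin tool; incubate 16 h at 37 C; add FRET substrate; read fluorescence after 2 h at RT.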

[7] = qHTS assay for small molecule agonists of the antioxidant response element (ARE) signaling pathway - cell viability counter screen (AID 743203; calls by dose curve; note: nearly all actives have a fitted effect of over 55% in size)
Procedure, shortened: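 Cytotoxicity was tested in parallel with the ARE reporter screen. ARE-bla HepG2 cells were exposed to compounds for 16 hrs, and viability was taken from CellTiter-Glo luminescence.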

[8] = qHTS assay to identify small molecule agonists of the peroxisome proliferator-activated receptor delta (PPARd) signaling pathway - cell viability counter screen (AID 743211); note: nearly all actives have a fitted effect of over 55% in size
Procedure, shortened: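 In the same wells used for beta-lactamase reporter measurement, cytotoxicity is scored by CellTiter-Glo. HEK293H PPARd-bla cells receive compound for 17 h at 37C following a 5 h settling period.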

[9] = biological target: Peroxisome proliferator-activated receptor delta (Homo sapiens) (UniProt Q03181); assay: qHTS assay to identify small molecule agonists of the peroxisome proliferator-activated receptor delta (PPARd) signaling pathway (AID 743212; calls by dose curve)
Procedure, shortened: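 Cells expressing a UAS-driven beta-lactamase reporter (PPARd-bla HEK293H) were given test compounds after a 5 h settle and kept at 37 C. Reporter activity was then measured as FRET fluorescence using LiveBLAzer B/G substrate.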

[10] = qHTS assay to identify small molecule antagonists of the peroxisome proliferator-activated receptor delta (PPARd) signaling pathway - cell viability counter screen (AID 743213); note: nearly all actives have a fitted effect of over 50% in size; note: potency is the fitted concentration of half-maximal effect
Procedure, shortened: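 In this counter screen, HEK293H cells carrying a UAS-beta-lactamase reporter are co-treated with test compounds and 300 nM L165041 (final) for 17 h at 37 C; cell viability is quantified by CellTiter-Glo luminescence.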

[11] = biological target: Bile acid receptor (Homo sapiens) (UniProt Q96RI1); assay: qHTS assay to identify small molecule antagonists of the farnesoid-X-receptor (FXR) signaling pathway (AID 743217; active = well fitted inhibition curve with a large enough effect in the signal ratio in the repeat runs, not every such curve was filed as active; the % refers to the signal ratio; note: potency is the fitted concentration of half-maximal effect)
Procedure, shortened: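 Cells carrying a UAS-driven beta-lactamase reporter (GeneBLAzer FXR-UAS-bla HEK 293T) were plated and rested 5 h at 37 °C. Compounds in DMSO were added alongside chenodeoxycholic acid agonist at 50 uM final and left 16 h at 37 °C before FRET substrate readout.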

[12] = biological target: Bile acid receptor (Homo sapiens) (UniProt Q96RI1); assay: qHTS assay to identify small molecule agonists of the farnesoid-X-receptor (FXR) signaling pathway (AID 743220; active = well fitted activation curve with a large enough effect in the signal ratio in the repeat runs, not every such curve was filed as active; the % refers to the signal ratio)
Procedure, shortened: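 FXR-UAS-bla HEK 293T cells carrying a UAS-driven beta-lactamase reporter were plated for 5 h at 37C/5% CO2, then exposed to DMSO-dissolved Tox21 10K compounds for 16 h at 37C. A LiveBLAzer B/G FRET substrate was loaded for 2 h at room temperature before fluorescence reading.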

[13] = qHTS assay to identify small molecule antagonists of the farnesoid-X-receptor (FXR) signaling pathway - cell viability counter screen (AID 743221; active = well fitted cell-killing curve with a large enough effect in the repeat runs, not every such curve was filed as active; note: nearly all actives have a fitted effect of over 50% in size)
Procedure, shortened: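 Here viability was scored by luminescence after CellTiter-Glo addition to wells already read for beta-lactamase. Prior treatment: compound plus CDCA (50 uM final), 16 h, 37 C, HEK 293T FXR-bla cells.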

[14] = qHTS assay for small molecule activators of the heat shock response signaling pathway - cell viability counter screen (AID 743209); note: nearly all actives have a fitted effect of over 50% in size
Procedure, shortened: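 Cytotoxicity counter screen run in parallel with the HSE beta-lactamase reporter, using the same wells. HeLa HSE-bla cells received compound for 5 h at 37 C; ATP-based CellTiter-Glo luminescence was measured after 30 min at room temperature.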

[15] = qHTS assay for small molecule activators of the heat shock response signaling pathway (AID 743210; active = well fitted activation curve with a large enough effect in the signal ratio in the repeat runs, with a control signal flat, not every such curve was filed as active; the % refers to the signal ratio;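 note: HeLa cells with beta-lactamase reporter driven by heat shock elements; series mostly up to about 63 µM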)
Procedure, shortened: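 Activation of heat shock element-controlled beta-lactamase expression is measured in HeLa cells by LiveBLAzer FRET fluorescence, with compound exposure lasting 5 h at 37 C and substrate loading 2.5 h at room temperature.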

[16] = qHTS assay to identify small molecule agonists of the farnesoid-X-receptor (FXR) signaling pathway - cell viability counter screen (AID 743218); note: nearly all actives have a fitted effect of over 45% in size
Procedure, shortened: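 Cells were seeded, left 5 h at 37 C and 5% CO2, then dosed with compound in DMSO for 16 h. After the beta-lactamase FRET read, CellTiter-Glo was added and luminescence measured 30 min later.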

[17] = biological target: Vitamin D3 receptor (Homo sapiens) (UniProt P11473); assay: qHTS assay to identify small molecule agonists of the vitamin D receptor (VDR) signaling pathway (AID 743222; calls by dose curve)
Procedure, shortened: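 Cells carrying a VDR-driven beta-lactamase reporter are seeded at 2,000 per well and rested 4 h. Compounds in DMSO are added for 16 h at 37C, and FRET substrate fluorescence is measured after 2 h at room temperature.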

[18] = biological target: Peroxisome proliferator-activated receptor delta (Homo sapiens) (UniProt Q03181); assay: qHTS assay to identify small molecule antagonists of the peroxisome proliferator-activated receptor delta (PPARd) signaling pathway (AID 743215; active = well fitted inhibition curve with a large enough effect in the signal ratio in the repeat runs, not every such curve was filed as active; the % refers to the signal ratio;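 note: cells stimulated with agonist L165041 at 300 nM final during compound exposure; series mostly up to about 62 µM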)
Procedure, shortened: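 Cells: HEK293H with a UAS-driven beta-lactamase reporter responsive to PPARd. Compounds were co-added with L165041 (300 nM, final) and incubated 17 h at 37 C before a 2 h room-temperature FRET substrate step and fluorescence reading.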

[19] = biological target: Vitamin D3 receptor (Homo sapiens) (UniProt P11473); assay: qHTS assay to identify small molecule antagonists of the vitamin D receptor (VDR) signaling pathway (AID 743223; active = well fitted inhibition curve with a large enough effect in the signal ratio in the repeat runs, not every such curve was filed as active; the % refers to the signal ratio)
Procedure, shortened: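 Inhibition of agonist-driven VDR signalling is scored in VDR-bla cells: 3 nM final 1alpha,25-dihydroxyvitamin D3 plus compound, 16 h at 37C, then beta-lactamase detection by FRET substrate fluorescence after 2 h.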

Vitamin D3 receptor (Homo sapiens), sequence (P11473 whole entry, looked up): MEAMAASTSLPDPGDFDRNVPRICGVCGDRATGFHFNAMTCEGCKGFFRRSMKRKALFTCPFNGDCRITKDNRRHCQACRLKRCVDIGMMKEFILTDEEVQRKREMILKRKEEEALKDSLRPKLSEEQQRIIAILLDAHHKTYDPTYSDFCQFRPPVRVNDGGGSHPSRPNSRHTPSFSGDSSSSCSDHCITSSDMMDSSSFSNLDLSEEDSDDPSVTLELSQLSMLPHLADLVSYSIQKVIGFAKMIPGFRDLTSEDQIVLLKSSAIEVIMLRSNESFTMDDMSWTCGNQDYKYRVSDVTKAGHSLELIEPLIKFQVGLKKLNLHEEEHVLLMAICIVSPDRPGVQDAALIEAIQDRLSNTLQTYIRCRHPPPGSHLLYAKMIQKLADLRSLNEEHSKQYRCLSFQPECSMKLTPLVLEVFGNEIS
Peroxisome proliferator-activated receptor delta (Homo sapiens), sequence (Q03181 whole entry, looked up): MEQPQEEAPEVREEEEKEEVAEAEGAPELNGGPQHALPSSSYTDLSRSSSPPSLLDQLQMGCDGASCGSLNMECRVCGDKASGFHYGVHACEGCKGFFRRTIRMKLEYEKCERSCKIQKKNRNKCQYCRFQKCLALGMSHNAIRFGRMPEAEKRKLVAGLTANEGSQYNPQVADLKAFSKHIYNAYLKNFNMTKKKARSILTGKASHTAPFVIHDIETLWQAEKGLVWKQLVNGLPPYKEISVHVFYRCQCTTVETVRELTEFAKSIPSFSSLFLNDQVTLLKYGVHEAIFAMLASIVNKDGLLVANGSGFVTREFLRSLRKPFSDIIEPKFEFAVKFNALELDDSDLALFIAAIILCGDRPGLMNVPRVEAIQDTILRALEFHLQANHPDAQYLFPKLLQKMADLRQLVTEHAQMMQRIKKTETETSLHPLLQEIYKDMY
Bile acid receptor (Homo sapiens), sequence (Q96RI1 whole entry, looked up): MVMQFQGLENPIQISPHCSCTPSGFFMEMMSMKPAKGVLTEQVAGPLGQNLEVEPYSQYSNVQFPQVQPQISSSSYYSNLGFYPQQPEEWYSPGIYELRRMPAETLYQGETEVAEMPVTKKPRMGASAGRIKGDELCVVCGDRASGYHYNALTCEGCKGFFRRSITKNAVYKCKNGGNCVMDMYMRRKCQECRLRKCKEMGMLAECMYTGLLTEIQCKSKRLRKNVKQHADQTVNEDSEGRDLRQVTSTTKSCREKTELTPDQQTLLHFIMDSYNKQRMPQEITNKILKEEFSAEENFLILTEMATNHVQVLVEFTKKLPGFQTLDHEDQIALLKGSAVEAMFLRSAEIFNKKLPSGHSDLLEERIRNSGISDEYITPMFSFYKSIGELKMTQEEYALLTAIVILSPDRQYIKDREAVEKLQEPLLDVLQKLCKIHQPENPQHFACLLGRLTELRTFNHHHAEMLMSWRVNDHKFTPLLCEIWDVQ
Peroxisome proliferator-activated receptor gamma (Homo sapiens), sequence (P37231 whole entry, looked up): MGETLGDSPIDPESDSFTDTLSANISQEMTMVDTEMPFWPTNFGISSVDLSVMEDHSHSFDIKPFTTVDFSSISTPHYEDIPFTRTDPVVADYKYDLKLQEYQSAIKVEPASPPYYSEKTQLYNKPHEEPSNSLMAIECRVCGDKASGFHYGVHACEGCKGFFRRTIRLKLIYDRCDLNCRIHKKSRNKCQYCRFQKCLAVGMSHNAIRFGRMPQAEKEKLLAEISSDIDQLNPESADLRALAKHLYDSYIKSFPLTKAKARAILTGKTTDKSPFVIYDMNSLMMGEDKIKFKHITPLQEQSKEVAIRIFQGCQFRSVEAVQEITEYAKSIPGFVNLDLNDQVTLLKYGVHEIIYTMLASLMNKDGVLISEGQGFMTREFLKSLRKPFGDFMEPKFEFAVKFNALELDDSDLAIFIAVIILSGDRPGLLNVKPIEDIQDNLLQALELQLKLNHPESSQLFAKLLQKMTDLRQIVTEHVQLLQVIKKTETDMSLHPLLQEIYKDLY
Aryl hydrocarbon receptor (Homo sapiens), sequence (P35869 whole entry, looked up): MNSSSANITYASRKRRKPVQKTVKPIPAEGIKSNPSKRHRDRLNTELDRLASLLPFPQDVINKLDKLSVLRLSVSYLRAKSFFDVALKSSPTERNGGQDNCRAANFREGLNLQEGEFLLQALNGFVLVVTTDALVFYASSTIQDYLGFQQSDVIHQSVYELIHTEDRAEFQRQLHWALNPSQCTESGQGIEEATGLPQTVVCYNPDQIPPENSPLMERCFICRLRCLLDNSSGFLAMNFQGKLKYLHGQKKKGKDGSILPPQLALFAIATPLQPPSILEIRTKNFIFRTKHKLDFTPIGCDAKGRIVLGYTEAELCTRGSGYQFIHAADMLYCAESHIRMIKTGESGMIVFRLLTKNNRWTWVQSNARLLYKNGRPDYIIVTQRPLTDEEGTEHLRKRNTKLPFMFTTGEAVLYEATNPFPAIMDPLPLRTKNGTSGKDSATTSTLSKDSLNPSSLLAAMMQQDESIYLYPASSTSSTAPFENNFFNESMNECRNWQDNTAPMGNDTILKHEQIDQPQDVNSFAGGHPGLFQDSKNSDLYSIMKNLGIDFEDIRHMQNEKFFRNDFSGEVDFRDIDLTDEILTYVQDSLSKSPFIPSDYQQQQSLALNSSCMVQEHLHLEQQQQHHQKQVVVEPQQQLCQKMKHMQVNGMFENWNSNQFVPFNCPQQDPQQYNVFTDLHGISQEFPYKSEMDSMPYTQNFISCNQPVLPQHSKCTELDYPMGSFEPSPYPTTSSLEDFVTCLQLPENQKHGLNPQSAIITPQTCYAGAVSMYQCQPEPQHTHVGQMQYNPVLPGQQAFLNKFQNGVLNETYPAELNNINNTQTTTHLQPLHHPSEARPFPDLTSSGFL

SMILES | Potency [1] | Potency [2] | Potency [3] | Potency [4] | Potency [5] | Potency [6] | Potency [7] | Potency [8] | Potency [9] | Potency [10] | Potency [11] | Potency [12] | Potency [13] | Potency [14] | Potency [15] | Potency [16] | Potency [17] | Potency [18] | outcome [19]
Cn1c(=O)cc(Oc2ccc(F)cc2F)c2cnc(NCC(C)(C)O)nc21 | inactive | inactive | inactive | inactive | inactive | 30.6 µM (active) | inactive | inactive | inactive | inactive | 43.6 µM (active) | inactive | inactive | – | – | – | – | – | –
O=P(O)(OCc1ccccc1)OCc1ccccc1 | inactive | inactive | inactive | inactive | inactive | – | inactive | inactive | – | inactive | – | inactive | inactive | inactive | inactive | inactive | inactive | – | –
CCNc1cc(O)ccc1C | inactive | 30.3 µM (active) | inactive | – | inactive | – | inactive | inactive | inactive | inactive | inactive | inactive | inactive | inactive | inactive | inactive | inactive | inactive | –
Cc1ncc(CO)c(C=O)c1O | inactive | inactive | inactive | inactive | inactive | – | inactive | inactive | inactive | inactive | – | – | inactive | inactive | – | inactive | inactive | inactive | inactive
CC/C=C\CCOC(=O)CC | inactive | inactive | inactive | – | inactive | inactive | inactive | inactive | inactive | inactive | – | – | inactive | inactive | inactive | – | – | – | –
CCOC(=O)C(F)(F)F | inactive | inactive | inactive | inactive | inactive | – | inactive | inactive | inactive | inactive | inactive | inactive | inactive | inactive | inactive | inactive | inactive | inactive | –
C[C@@H]1C[C@H]2O[C@@]3(O[C@@H]2C(C)(C)O)[C@H](O)[C@@]2(C)[C@@H]4CC[C@H]5C(C)(C)[C@@H](O[C@@H]6OC[C@@H](O)[C@H](O)[C@H]6O)CC[C@@]56C[C@@]46CC[C@]2(C)[C@@H]13 | inactive | inactive | inactive | inactive | inactive | – | inactive | inactive | – | inactive | – | – | inactive | inactive | inactive | inactive | inactive | – | –
C=C(C)C(=O)OCCOCC | inactive | inactive | inactive | inactive | inactive | – | inactive | inactive | inactive | inactive | – | – | inactive | inactive | inactive | inactive | – | inactive | –
NCc1ccccc1Sc1ccccc1CO | inactive | inactive | inactive | inactive | inactive | – | inactive | inactive | – | inactive | – | – | inactive | inactive | inactive | inactive | – | – | inactive
C1CCCNCCC1 | inactive | inactive | inactive | inactive | inactive | inactive | inactive | inactive | inactive | – | inactive | – | – | – | inactive | inactive | inactive | – | –
CCCCCCCCCCCCCCCCOS(=O)(=O)O | inactive | inactive | inactive | inactive | inactive | – | – | – | – | – | – | inactive | inactive | inactive | – | inactive | – | – | inactive
CN(Cc1ccc(C(C)(C)C)cc1)Cc1cccc2ccccc12 | inactive | inactive | inactive | inactive | – | inactive | inactive | – | – | 23.7 µM (active) | – | inactive | – | inactive | inactive | – | inactive | inactive | inactive
COc1ccc(S(=O)(=O)N2C(=O)[C@@](c3ccccc3OC)(N3C[C@H](O)C[C@H]3C(=O)N(C)C)c3cc(Cl)ccc32)c(OC)c1 | 30.6 µM (active) | inactive | 30.6 µM (active) | inactive | – | – | – | – | – | – | – | – | inactive | inactive | inactive | inactive | inactive | inactive | –
COC(C)(C)CCO | inactive | inactive | inactive | inactive | inactive | – | inactive | inactive | inactive | inactive | – | – | inactive | inactive | inactive | inactive | inactive | inactive | inactive
CC1=CC=C(C(C)C)CC1 | inactive | inactive | inactive | inactive | – | inactive | inactive | inactive | – | inactive | – | – | inactive | inactive | inactive | inactive | – | – | –
Nc1cccc(S(=O)(=O)c2cccc(N)c2)c1 | inactive | inactive | inactive | inactive | inactive | – | inactive | inactive | inactive | – | – | – | inactive | inactive | inactive | inactive | – | – | inactive
CCOC(=O)c1cccnc1 | inactive | inactive | inactive | inactive | inactive | inactive | inactive | inactive | inactive | inactive | – | – | inactive | – | inactive | inactive | – | inactive | –
